Compounds with a hit are over-represented: about 3.1% of the library has one in this group of screens.
GLS inh: qHTS for Inhibitors of Glutaminase (GLS); Potency, µM (highest dose often 45.5 µM), most hits filed as inhibitors; hit rate 0.21% among 410,000; Glutaminase kidney isoform, mitochondrial (Homo sapiens), O94925; GLS enzymatic activity, qHTS titration; AID 624170, 2012
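hKGA in 45 mM KH2PO4 pH 8.2, 0.02% Tween-20 with pin-transferred compounds; 1 mM L-glutamine (stock) plus glutamate oxidase/HRP/Amplex Red coupling added. Fluorescence read initially and after 30 min at RT.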
PI4K2A block: qHTS for small molecular inhibitors of PI4K2A; Phosphatidylinositol 4-kinase type 2-alpha (Homo sapiens), Q9BTU6; purified PI4K2A, ADP-Glo luminescence, 1 h; hits give low values; activity change, negative = inhibition, % at 76.9 µM; hit rate 0.13% among 420,000; AID 1346378, 2018; in the data active means activity change below about -50%; inconclusive means mostly about -30% to -49%
Target sequence (Q9BTU6 whole entry, looked up): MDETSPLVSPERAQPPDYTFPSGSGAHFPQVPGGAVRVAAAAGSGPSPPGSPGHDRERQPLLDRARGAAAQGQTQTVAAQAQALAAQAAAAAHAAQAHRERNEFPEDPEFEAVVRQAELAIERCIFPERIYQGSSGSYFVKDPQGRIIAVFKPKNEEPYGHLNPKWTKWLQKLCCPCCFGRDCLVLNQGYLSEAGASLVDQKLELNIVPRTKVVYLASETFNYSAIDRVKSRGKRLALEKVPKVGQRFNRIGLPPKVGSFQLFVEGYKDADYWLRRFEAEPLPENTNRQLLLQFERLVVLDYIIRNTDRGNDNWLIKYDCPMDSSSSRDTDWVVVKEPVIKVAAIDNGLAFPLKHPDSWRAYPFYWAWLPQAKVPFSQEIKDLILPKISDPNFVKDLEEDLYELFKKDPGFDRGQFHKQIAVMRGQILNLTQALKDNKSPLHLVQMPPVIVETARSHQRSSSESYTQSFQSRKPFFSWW
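In this quantitative HTS, ADP production by PI4K2A was quantified luminescently after 1 h at ambient temperature; 100 microM adenosine served as plate-quality control.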
VDR inh: Inhibitors of the vitamin D receptor (VDR): qHTS; Vitamin D3 receptor (Homo sapiens), P11473; VDR-SRC2-3 peptide fluorescence polarization, 2 h; Potency, µM, most hits filed as inhibitors; hit rate 0.93% among 400,000; AID 504847, 2011
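Fluorescence polarization assay measuring small-molecule disruption of VDR binding to the coregulator peptide SRC2-3. Compounds were pin-transferred (23 nl) into the reagent mix and incubated 2 h at room temperature before reading.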
GCN5L2 inh: qHTS Assay for Inhibitors of GCN5L2; Histone acetyltransferase KAT2A (Homo sapiens), Q92830; GCN5L2 HAT assay, ThioGlo1 CoA-SH fluorescence; Potency, µM (top dose mostly 58.9 µM), hits mostly inhibitors; hit rate 0.21% among 390,000
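Preincubate 20nM GCN5L2 with compound 15 min, RT → add 50uM ThioGlo1 + 75uM H3(1-25) + 70uM acetyl-CoA → read fluorescence 0 and 20 min. Primary qHTS; fluorescent artifacts likely.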
PLK1 PBD block: qHTS for Inhibitors of PLK1-PDB (polo-like kinase 1 - polo-box domain): Primary Screen; Plk1 PBD binding of FITC phosphopeptide, fluorescence polarization; hit rate 2.8% among 360,000; Potency, µM, actives largely listed as inhibitors; further: series mostly up to about 57 µM; nearly all actives have a fitted effect of over 65% in size
Numbers stand for hits; - = inactive; ? = inconclusive; . = no result given. Unless noted, the call rests on the fitted dose curve; in most records, active means well fitted curve in the direction sought with a large enough effect; inconclusive means small, poorly fitted or top-dose-only effect, or another doubt; inactive means no such curve, though single readings can be large; an effect the other way counts as inactive or inconclusive.

SMILES	GLS inh	PI4K2A block	VDR inh	GCN5L2 inh	PLK1 PBD block
CN1C(=O)/C(=C\c2cccc(OCc3ccccc3)c2)SC1=S	-	-	-	-	-
Cc1nc(-c2ccc(C)c(N3CCN(C(=O)Nc4cccc(Cl)c4C)CC3)c2)no1	-	-	-	-	.
CC1=NN(c2ccc(C(=O)O)cc2)C(=O)/C1=C\c1ccc(OC(=O)c2cccs2)cc1	?	?	?	?	0.75µM
CCCCCCCC/C=C/CCCCCCCC(=O)NCCOP(=O)(O)O	.	.	28µM	7.1µM	.
CCN(CC)c1ccc(N=Cc2cc(Br)ccc2O)cc1	-	-	?	-	-
O=c1cc(-c2ccc(F)cc2)nc(SCc2nc(-c3ccccc3Cl)no2)[nH]1	-	-	-	-	.
N#CCCN(C(=O)c1ccc2c(=O)n3c(nc2c1)CCCCC3)c1ccccc1	-	-	-	-	24µM
COc1ccc(CNc2cc(-c3ccoc3)ncn2)c(OC)c1	.	.	11µM	-	.
Cc1nc2ccccc2c2c(N)c3ccccc3n12	?	-	?	-	11.9µM
COc1cc(-n2c(C)nc3cc(C(=O)N4CCN(C(C)=O)CC4)ccc32)cc(OC)c1OC	.	-	.	.	.
Cc1cc(N2O[C@]34C=C[C@]25C[C@@H](O)CC[C@]5(C)C3CC[C@]2(C)[C@@H]([C@H](C)/C=C/[C@H](C)C(C)C)CC[C@H]24)no1 (some centres undefined)	-	-	?	-	24µM
Cn1c(=O)c2cc(S(=O)(=O)N3CCN(c4ccc(F)cc4)CC3)ccc2n(C)c1=O	.	-	.	.	.
O=C(Nc1ccc(Nc2ccccc2)cc1)c1c(F)c(F)c(F)c(F)c1F	?	-	-	-	-
Cc1ccc(C)c(S(=O)(=O)NCc2cccnc2)c1	-	-	-	-	-
CCc1nnc(NC(=O)C2CC(=O)N(CCc3ccc(F)cc3)C2)s1 (centres undefined)	-	-	-	-	?
Cc1cccc(NC(=S)NNC(=S)NCc2ccccc2)c1	-	-	89.1µM	-	-
Oc1ccc(C=Nc2ccc(N3CCOCC3)cc2)c(O)c1	-	-	-	-	-
O=C(OCc1cn(Cc2cccc(F)c2)nn1)N1CCCCC1	.	-	.	.	.
O=C(O)c1[nH]c2ccccc2c1C(c1c(F)cccc1Cl)c1c(C(=O)O)[nH]c2ccccc12	?	-	?	-	?
CC(=O)OC1C=C[C@@H](OC(C)=O)C1 (some centres undefined)	.	.	-	-	.
Cn1c(=O)c2[nH]c(SCCN3CCOCC3)nc2n(C)c1=S	-	-	28µM	.	27µM
COC(=O)C1=C(C)NC(=O)NC1c1ccc(N2CCC(c3ccccc3)=N2)cc1 (centres undefined)	-	-	?	-	27µM
CCCCCCCCCCCCCCCC(=O)OC[C@H](O)[C@H]1OC[C@@H](O)[C@@H]1O	-	.	-	-	.
CC1=NN(c2ccccc2)C(=O)C1=Cc1ccccc1	?	-57	.	.	4.7µM
CC(=O)CC1OC(=O)C(Br)=C1NCc1ccccc1 (centres undefined)	-	-	?	-	27µM
SMILES	GLS inh	PI4K2A block	VDR inh	GCN5L2 inh	PLK1 PBD block
O=C(Nc1ccccc1SC(=O)c1ccccc1)c1ccccc1	-	-	.	.	4.23µM
COCC(=O)OCC(=O)Nc1cc(C(C)(C)C)nn1-c1ccccc1	-	-	-	-	-
CC[C@]12c3[nH]c4cc(-c5ccco5)ccc4c3CCN1C(=O)[C@@H](CC(=O)NC/C=C(\C)CCC=C(C)C)C[C@@H]2C(=O)N1CCN(C(=O)c2ccco2)CC1	-	-	-	-	24µM
CCOC(=O)/C(C#N)=C\c1ccc(N2CCN(C/C=C/c3ccccc3)CC2)cc1	-	-	-	-	-
COc1ccc(CN(Cc2cc3cccc(C)c3[nH]c2=O)C(=O)N(C)C)cc1	-	-	-	-	-
Oc1c(Cl)cc(Cl)cc1C=Nc1ccc(N2CCOCC2)cc1	?	-	44.7µM	-	-
COc1ccc(N2CCN(CCCNC(=O)CCc3cccc(Cl)c3)CC2)cc1	.	-	.	.	.
Cn1c(=O)c2c([nH]c(=S)n2CCCc2ccccc2)n(C)c1=O	?	-	79µM	11µM	-

High-throughput results: PubChem, National Center for Advancing Translational Sciences (NCATS)
